Test results from the supplement of paper PMC10849652.
The full data set covers some 8,800 targets. This sample favours those with a hit. About 0.5% of all pairs of compound and target were hits. A number with no mark means an inactive call.

Experiments:
Assay in all cases: log2 fold change, soluble protein after heating vs DMSO (PISA); higher = thermal stabilisation; K562 lysate, 10 uM; active = over 0.2 and 3.5 SD of the protein, either way, in both replicates (recomputed)
alvocidib = compound: CN1CC[C@H](c2c(O)cc(O)c3c(=O)cc(-c4ccccc4Cl)oc23)[C@H](O)C1 [alvocidib]
Outline: (§1)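 Quantification was by TMTpro 16plex LC-MS/MS with equalised channel sums, applied to the supernatant after 21,000xg for 90 min. Samples were crude K562 extract at 1 mg/mL protein in PBS pH 7.4 with 1 mM MgCl2, treated with 10 μM compound for 30 min, heated for 3 min across 48°C-58°C, pooled and brought to 0.5% NP-40 at 4°C. Values are log-two fold changes in thermal stability relative to solvent controls, from duplicates.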

Tubastatin A = compound: CN1CCc2c(c3ccccc3n2Cc2ccc(C(=O)NO)cc2)C1 [Tubastatin A]
Outline: as §1

[1] = compound: CNC(=O)C1=CC=CC=C1NC2=NC(=NC=C2Cl)NC3=C(C=C(C=C3)N4CCOCC4)OC
Outline: as §1

defactinib = compound: CNC(=O)c1ccc(Nc2ncc(C(F)(F)F)c(NCc3nccnc3N(C)S(C)(=O)=O)n2)cc1 [defactinib]
Outline: as §1

[2] = compound: CNc1nc(-c2ccc3c(N)n[nH]c3c2)cc(N2C[C@@H](C(=O)NC3CCCCC3)CC[C@H]2C)n1
Outline: as §1

encorafenib = compound: COC(=O)N[C@@H](C)CNc1nccc(-c2cn(C(C)C)nc2-c2cc(Cl)cc(NS(C)(=O)=O)c2F)n1 [encorafenib]
Outline: as §1

[3] = compound: COC(=O)[C@H](CCSC)NC(=O)C1=C(C=C(C=C1)NC[C@H](CS)N)C2=CC=CC=C2
Outline: as §1

alisertib = compound: COc1cc(Nc2ncc3c(n2)-c2ccc(Cl)cc2C(c2c(F)cccc2OC)=NC3)ccc1C(=O)O [alisertib]
Outline: as §1

[4] = compound: COc1cc2nc(-c3cc(F)ccc3O)nc(N[C@@H]3CNC[C@H]3C(C)(C)O)c2cc1OC
Outline: as §1

gefitinib = compound: COc1cc2ncnc(Nc3ccc(F)c(Cl)c3)c2cc1OCCCN1CCOCC1 [gefitinib]
Outline: as §1

lapatinib = compound: CS(=O)(=O)CCNCc1ccc(-c2ccc3ncnc(Nc4ccc(OCc5cccc(F)c5)c(Cl)c4)c3c2)o1 [lapatinib]
Outline: as §1

pictilisib = compound: CS(=O)(=O)N1CCN(Cc2cc3nc(-c4cccc5[nH]ncc45)nc(N4CCOCC4)c3s2)CC1 [pictilisib]
Outline: as §1

crizotinib = compound: C[C@@H](Oc1cc(-c2cnn(C3CCNCC3)c2)cnc1N)c1c(Cl)ccc(F)c1Cl [crizotinib]
Outline: as §1

[5] = compound: C[C@H](C1=CC=C(C=C1)C(=O)NC2=C3C=CNC3=NC=C2)N
Outline: as §1

duvelisib = compound: C[C@H](Nc1ncnc2nc[nH]c12)c1cc2cccc(Cl)c2c(=O)n1-c1ccccc1 [duvelisib]
Outline: as §1

gandotinib = compound: Cc1cc(Nc2cc(CN3CCOCC3)c3nc(C)c(Cc4ccc(Cl)cc4F)n3n2)n[nH]1 [gandotinib]
Outline: as §1

tozasertib = compound: Cc1cc(Nc2cc(N3CCN(C)CC3)nc(Sc3ccc(NC(=O)C4CC4)cc3)n2)n[nH]1 [tozasertib]
Outline: as §1

doramapimod = compound: Cc1ccc(-n2nc(C(C)(C)C)cc2NC(=O)Nc2ccc(OCCN3CCOCC3)c3ccccc23)cc1 [doramapimod]
Outline: as §1

bafetinib = compound: Cc1ccc(NC(=O)c2ccc(CN3CC[C@H](N(C)C)C3)c(C(F)(F)F)c2)cc1Nc1nccc(-c2cncnc2)n1 [bafetinib]
Outline: as §1

[6] = compound: Cc1cccc(CC(=O)N2CCc3c2ccc(-c2cn(C)c4ncnc(N)c24)c3F)n1
Outline: as §1

UniProt Q8NEM2, sequence (Q8NEM2 whole entry, looked up): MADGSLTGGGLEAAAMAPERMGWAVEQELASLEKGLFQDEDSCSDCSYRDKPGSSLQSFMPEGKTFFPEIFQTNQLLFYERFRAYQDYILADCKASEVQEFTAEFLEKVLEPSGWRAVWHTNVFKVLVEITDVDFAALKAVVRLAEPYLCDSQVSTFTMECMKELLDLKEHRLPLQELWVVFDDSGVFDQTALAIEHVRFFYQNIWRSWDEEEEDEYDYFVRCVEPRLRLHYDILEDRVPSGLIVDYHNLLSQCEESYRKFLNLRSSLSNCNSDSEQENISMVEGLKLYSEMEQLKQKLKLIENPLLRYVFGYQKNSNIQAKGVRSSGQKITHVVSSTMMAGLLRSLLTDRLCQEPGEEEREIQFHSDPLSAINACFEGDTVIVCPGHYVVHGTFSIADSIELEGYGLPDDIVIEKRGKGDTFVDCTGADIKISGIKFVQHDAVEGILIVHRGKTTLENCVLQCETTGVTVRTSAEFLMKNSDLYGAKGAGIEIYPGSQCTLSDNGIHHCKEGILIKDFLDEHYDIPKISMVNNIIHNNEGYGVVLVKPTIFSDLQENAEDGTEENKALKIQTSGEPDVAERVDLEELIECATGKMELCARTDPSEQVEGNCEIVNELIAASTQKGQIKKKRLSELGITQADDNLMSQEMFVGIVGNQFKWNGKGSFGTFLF
UniProt Q92540, sequence (Q92540 whole entry, looked up): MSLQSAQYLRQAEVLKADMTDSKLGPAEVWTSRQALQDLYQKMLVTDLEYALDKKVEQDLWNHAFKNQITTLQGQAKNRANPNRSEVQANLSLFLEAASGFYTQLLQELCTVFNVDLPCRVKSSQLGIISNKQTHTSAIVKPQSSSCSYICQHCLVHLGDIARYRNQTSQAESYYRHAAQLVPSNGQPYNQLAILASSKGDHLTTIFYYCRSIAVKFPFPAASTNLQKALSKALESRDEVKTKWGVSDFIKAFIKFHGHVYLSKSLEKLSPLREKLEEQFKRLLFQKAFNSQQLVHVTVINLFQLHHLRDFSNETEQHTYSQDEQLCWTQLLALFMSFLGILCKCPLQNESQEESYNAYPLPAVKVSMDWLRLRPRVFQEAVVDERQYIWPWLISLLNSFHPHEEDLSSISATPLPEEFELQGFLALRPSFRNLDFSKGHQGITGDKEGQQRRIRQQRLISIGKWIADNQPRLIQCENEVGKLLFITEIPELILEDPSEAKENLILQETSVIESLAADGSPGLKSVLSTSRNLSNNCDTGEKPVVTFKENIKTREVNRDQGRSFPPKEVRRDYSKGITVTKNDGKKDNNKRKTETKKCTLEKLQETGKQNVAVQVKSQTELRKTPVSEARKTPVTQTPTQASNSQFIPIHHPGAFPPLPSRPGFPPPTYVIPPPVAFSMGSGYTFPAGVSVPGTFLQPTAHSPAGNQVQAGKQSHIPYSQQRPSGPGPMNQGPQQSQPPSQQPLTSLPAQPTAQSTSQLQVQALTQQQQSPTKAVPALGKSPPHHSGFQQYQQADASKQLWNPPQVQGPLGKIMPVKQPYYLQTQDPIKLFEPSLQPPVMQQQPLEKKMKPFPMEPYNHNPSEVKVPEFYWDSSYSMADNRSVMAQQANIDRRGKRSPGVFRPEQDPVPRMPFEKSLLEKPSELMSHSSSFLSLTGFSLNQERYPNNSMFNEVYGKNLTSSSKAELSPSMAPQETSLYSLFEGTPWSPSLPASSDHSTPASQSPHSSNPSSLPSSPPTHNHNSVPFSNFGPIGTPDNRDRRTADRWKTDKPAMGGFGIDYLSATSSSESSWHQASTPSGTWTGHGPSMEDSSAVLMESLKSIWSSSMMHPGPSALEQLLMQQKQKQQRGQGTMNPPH
UniProt P31947, sequence (P31947 whole entry, looked up): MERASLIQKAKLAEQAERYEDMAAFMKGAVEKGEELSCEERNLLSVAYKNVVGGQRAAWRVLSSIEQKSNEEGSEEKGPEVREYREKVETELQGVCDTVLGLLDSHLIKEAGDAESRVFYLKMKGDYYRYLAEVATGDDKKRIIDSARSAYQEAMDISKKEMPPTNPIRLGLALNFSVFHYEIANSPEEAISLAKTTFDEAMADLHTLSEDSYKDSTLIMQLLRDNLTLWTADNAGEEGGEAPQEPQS
UniProt Q9UPR3, sequence (Q9UPR3 whole entry, looked up): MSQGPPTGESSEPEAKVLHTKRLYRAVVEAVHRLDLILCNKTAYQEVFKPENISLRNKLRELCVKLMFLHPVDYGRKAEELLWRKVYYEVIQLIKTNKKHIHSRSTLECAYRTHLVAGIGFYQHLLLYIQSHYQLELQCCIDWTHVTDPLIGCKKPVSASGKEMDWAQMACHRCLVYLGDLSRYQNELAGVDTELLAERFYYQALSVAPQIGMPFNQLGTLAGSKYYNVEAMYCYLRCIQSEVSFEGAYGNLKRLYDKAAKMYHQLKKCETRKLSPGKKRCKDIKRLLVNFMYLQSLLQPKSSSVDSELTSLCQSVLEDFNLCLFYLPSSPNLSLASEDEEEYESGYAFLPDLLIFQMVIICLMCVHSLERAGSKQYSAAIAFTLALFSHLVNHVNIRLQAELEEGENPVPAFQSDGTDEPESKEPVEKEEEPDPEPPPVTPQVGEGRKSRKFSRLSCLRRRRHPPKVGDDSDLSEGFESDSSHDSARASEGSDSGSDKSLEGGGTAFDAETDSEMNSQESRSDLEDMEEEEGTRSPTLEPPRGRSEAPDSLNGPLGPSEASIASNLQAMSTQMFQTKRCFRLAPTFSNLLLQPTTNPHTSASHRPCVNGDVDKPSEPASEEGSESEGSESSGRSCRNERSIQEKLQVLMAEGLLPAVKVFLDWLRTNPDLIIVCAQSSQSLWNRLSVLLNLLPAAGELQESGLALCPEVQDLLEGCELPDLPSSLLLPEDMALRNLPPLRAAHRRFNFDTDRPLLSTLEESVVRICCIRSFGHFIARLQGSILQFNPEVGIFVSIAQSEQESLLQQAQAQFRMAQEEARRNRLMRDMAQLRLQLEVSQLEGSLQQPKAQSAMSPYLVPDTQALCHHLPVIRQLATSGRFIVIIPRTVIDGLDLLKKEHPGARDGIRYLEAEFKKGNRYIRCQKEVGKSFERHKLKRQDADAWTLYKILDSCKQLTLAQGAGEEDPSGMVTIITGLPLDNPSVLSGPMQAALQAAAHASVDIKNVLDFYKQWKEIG
UniProt Q6KCM7, sequence (Q6KCM7 whole entry, looked up): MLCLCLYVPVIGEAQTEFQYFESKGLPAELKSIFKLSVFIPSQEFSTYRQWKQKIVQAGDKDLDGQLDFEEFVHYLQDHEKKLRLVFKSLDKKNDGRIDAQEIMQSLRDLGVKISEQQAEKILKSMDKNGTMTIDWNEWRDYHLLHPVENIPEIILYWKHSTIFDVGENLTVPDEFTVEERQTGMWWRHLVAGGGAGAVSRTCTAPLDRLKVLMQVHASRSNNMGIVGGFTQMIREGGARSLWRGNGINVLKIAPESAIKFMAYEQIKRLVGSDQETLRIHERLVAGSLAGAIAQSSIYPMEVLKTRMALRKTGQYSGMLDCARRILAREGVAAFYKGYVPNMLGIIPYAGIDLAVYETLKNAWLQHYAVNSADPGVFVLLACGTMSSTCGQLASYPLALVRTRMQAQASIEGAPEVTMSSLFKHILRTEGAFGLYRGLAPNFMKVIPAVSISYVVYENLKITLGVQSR
UniProt Q6NXT6, sequence (Q6NXT6 whole entry, looked up): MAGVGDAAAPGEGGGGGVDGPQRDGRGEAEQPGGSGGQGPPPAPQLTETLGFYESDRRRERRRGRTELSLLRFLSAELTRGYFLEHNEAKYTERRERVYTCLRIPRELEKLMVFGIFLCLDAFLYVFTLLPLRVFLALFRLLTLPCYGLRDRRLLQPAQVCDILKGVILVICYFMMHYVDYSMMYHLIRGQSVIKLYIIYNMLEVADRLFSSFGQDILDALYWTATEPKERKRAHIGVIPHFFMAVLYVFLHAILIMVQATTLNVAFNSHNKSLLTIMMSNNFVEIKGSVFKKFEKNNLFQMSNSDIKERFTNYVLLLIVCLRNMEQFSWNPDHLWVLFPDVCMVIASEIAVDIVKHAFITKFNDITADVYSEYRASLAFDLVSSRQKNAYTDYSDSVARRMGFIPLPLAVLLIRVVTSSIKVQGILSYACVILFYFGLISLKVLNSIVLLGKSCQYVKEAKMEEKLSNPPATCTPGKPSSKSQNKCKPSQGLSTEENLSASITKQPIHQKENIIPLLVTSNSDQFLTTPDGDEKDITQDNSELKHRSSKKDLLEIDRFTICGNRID
UniProt Q08AE8, sequence (Q08AE8 whole entry, looked up): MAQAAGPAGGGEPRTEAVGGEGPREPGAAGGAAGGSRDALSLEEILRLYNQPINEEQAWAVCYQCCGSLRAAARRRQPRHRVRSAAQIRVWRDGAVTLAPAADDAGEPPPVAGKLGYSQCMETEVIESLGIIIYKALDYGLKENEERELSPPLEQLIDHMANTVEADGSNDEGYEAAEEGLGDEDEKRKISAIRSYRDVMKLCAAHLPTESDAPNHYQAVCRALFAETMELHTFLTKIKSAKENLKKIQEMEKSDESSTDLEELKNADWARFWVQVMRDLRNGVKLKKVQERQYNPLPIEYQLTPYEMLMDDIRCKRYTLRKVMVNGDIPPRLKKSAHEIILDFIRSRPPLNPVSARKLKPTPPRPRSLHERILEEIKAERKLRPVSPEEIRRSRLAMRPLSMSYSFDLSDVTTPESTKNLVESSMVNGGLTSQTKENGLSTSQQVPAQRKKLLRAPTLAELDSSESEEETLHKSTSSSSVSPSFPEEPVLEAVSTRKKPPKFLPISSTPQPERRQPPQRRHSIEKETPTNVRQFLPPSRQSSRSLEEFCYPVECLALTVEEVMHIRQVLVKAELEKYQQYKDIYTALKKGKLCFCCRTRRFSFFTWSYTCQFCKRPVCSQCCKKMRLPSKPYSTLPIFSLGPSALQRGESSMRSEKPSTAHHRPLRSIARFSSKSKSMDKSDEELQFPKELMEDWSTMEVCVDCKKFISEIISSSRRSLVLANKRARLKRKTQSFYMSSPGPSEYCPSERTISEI

Target | log2 fold change (alvocidib) | log2 fold change (Tubastatin A) | log2 fold change [1] | log2 fold change (defactinib) | log2 fold change [2] | log2 fold change (encorafenib) | log2 fold change [3] | log2 fold change (alisertib) | log2 fold change [4] | log2 fold change (gefitinib) | log2 fold change (lapatinib) | log2 fold change (pictilisib) | log2 fold change (crizotinib) | log2 fold change [5] | log2 fold change (duvelisib) | log2 fold change (gandotinib) | log2 fold change (tozasertib) | log2 fold change (doramapimod) | log2 fold change (bafetinib) | log2 fold change [6]
SFN (UniProt P31947) | 0.05 | 0.054 | -0.009 | 0.052 | -0.017 | -0.024 | 0.065 | 0.076 | 0.008 | -0.008 | 0.018 | 0.117 | 0.055 | 0.347 (active) | -0.029 | -0.043 | 0.006 | 0.019 | 0.047 | -0.117
SMG7 (UniProt Q92540) | -0.003 | 0.008 | 0.018 | 0.076 | -0.017 | 0.025 | 0.202 | 0.015 | 0.132 | 0.032 | 0.101 | 0.1 | 0.043 | -0.035 | 0.026 | -0.018 | 0.026 | -0.257 (active) | -0.008 | 0.022
SLC25A25 isoform 3 (UniProt Q6KCM7) | 0.014 | 0.015 | 0.007 | 0.029 | 0.003 | 0.035 | 0.012 | -0.011 | 0.025 | 0.037 | -0.004 | 0.021 | -0.039 | 0.013 | -0.014 | -0.047 | 0 | 0.015 | 0.013 | 0.043
SHCBP1 (UniProt Q8NEM2) | 0.001 | -0.122 | -0.043 | 0.012 | -0.084 | 0.049 | -0.003 | 0.088 | -0.015 | 0.055 | 0.061 | 0.046 | -0.029 | -0.043 | 0.028 | -0.031 | 0.059 | 0.028 | -0.073 | 0.078
SPIRE1 (UniProt Q08AE8) | -0.101 | 0.02 | 0.038 | -0.024 | 0.084 | -0.046 | -0.036 | 0.02 | 0.076 | 0.049 | -0.019 | 0.012 | -0.072 | -0.281 (active) | -0.021 | 0.128 | -0.023 | 0.151 | -0.031 | 0.134
SMG5 (UniProt Q9UPR3) | 0.086 | -0.075 | 0.014 | 0.04 | -0.037 | 0.067 | 0.058 | 0.04 | 0.004 | 0.028 | -0.038 | 0.057 | -0.007 | 0.01 | -0.006 | -0.003 | 0.019 | -0.131 | -0.035 | -0.007
TAPT1 (UniProt Q6NXT6) | -0.101 | 0.037 | -0.086 | 0.047 | 0.056 | 0.053 | -0.074 | -0.016 | -0.006 | 0.055 | -0.007 | 0.025 | -0.044 | -0.196 | 0.012 | 0.057 | 0.031 | 0.024 | 0.01 | 0.093
